Results filed as inconclusive are left out. Active and inactive are the calls of the source.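 The calls were made as follows, unless noted: active = cell viability at or below a set limit in both duplicate runs, the limit being the all-compound median minus 4 SD (cut at about 23% in these data, passing the limit was not always enough); inconclusive = no clear call, values can overlap the other calls; inactive = the rest.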
Tests used:
[1] = biological target: Pantothenate synthetase (Mycobacterium tuberculosis (strain ATCC 25618 / H37Rv)) (UniProt P9WIL5); test: Coupled enzyme confirmation of inhibitors against recombinant Mtb PanC (AID 375; call rule not given here;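 also: 0% = full reaction with vehicle and 100% = no enzyme background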); details: coupled enzyme assay; at 10 µM, stronger effect = higher value
[2] = Her2 expression decrease, cell viability multiplex – SKBR3 breast tumor cells, AlphaScreen, ATP viability, primary screen (AID 461;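 active = Her2 level under about 52% in both replicate screens, with viability over 70% of control, limit read from the data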;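 as to Her2 level: lower value means less Her2 protein in the cells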;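 as to viability: percent of carrier control wells set as 100% viability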); details: SKBR3 Her2 protein level, 18-24 h, measured here: SKBR3 viability, ATP luminescence, at 10 µM
[3] = biological target: Receptor tyrosine-protein kinase erbB-2 (Homo sapiens) (UniProt P04626); test: as above; details: 18-24 h, at 10 µM, stronger effect = lower value
[4] = reduced viability of SK-BR-3 breast cancer cells – cell-based, 24 h, human, pilot screen (AID 572;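 active = viability at or below 10% of carrier control in both of two separate runs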;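 also: compound exposure lasted between 18 and 24 h rather than exactly 24 h; 100% = carrier-treated control wells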); details: SK-BR-3 viability, CellTiter-Glo luminescence, at 10 µM, stronger effect = lower value
[5] = HUVEC growth inhibition – cell-based, human, primary screen (AID 575;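 active = viability at or below 30% in both replicate assays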;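 also: 100% = median of untreated cell wells with 0.1% DMSO on each plate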); details: HUVEC proliferation, CellTiter-Glo luminescence, 72 h; at 10 µM; stronger effect = lower value
[6] = H69AR cell proliferation blockers – human, duplicate replicates, primary screen (AID 580;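 active = viability at or under a set limit in both replicates, limit being median viability minus 3 SD, cut at about 48% in these data, passing the limit was not always enough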;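 also: 100% = mean luminescence of untreated wells and 0% = no signal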); details: H69AR lung tumor cells viability, ATP luminescence, 72 h; at 10 µM; stronger effect = lower value
[7] = MRP1 drug-resistance reversers in H69AR cells – cell-based, doxorubicin co-treatment, pilot screen (AID 601;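 active = viability loss from added drug above about 55%, and viability with drug at most 40%, in both replicates, limit read from the data, passing the limit was not always enough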); details: CellTiter-Glo, 72 h, at 10 µM; for differential viability (reversal): stronger effect = higher value
[8] = yeast transport mutant growth inhibition pilot in 384-well plates, post-Golgi transport modulator project (AID 636; in the data active = inhibition above about 31%); details: absorbance 615 nm, about 18 h, stronger effect = higher value
[9] = growth suppression of yeast trafficking mutant, preliminary HTS, modulators of trafficking downstream of Golgi apparatus project, 1536-format plate, OD 615 nm (AID 637; in the data active = inhibition above about 30%); details: yeast transport mutant growth, absorbance 615 nm, 18 h; stronger effect = higher value
[10] = S. cerevisiae growth inhibition in permissive medium (OD615), pilot counter-assay for S. cerevisiae lifespan shortening project, permissive growth control (AID 705;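 active = growth inhibition above 25% in both replicates, a cutoff set 3 SD above the mean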); details: OD615, 24 h, at 10 µM, stronger effect = higher value
[11] = S. cerevisiae growth inhibition in restrictive medium, OD615, pilot screen, restrictive growth control, yeast lifespan reduction project (AID 706;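 active = growth inhibition above a set limit, 3 SD over mean compound inhibition, in both replicates, cut at about 43% in these data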;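 also: modified DeaD lifespan yeast strain shifted to restrictive glucose medium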); details: OD615, 48 h, at 10 µM, stronger effect = higher value
[12] = doxorubicin toxicity protection in MRP-1 cells – H69AR cells, CellTiter-Glo, duplicate, MRP-1 activator project, pilot screen (AID 807;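 active = viability increase at or above a cutoff of the median across tested compounds plus 3 SD, cut at about 8.5% in these data, passing the limit was not always enough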;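 also: compound pretreatment 18-22 h then 72 h combined with doxorubicin; 0% = doxorubicin alone and 100% = vehicle without doxorubicin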); details: H69AR viability with doxorubicin, CellTiter-Glo luminescence; at 10 µM; stronger effect = higher value
[13] = viability of HCT116 without oncogenic beta-catenin – human colon tumor cells, pilot screen (AID 823); details: HCT116 beta-catenin knockout viability, CellTiter-Glo, 60 h; at 10 µM; stronger effect = lower value;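 also: 0% = wells killed by 20 µM Hyamine and 100% = untreated DMSO cell wells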
[14] = viability of PTEN-null HCT116 cells – cell-based, HCT116 clonal line, CellTiter-Glo, pilot screen (AID 824;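 active = viability at or below 27.92% in each of two runs, the all-compound median minus 4 SD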;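 also: 0% = 20 µM Hyamine control and 100% = vehicle cell control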); details: HCT116 PTEN-deleted viability, 60 h, at 10 µM, stronger effect = lower value
[15] = RAM pathway blockade in budding yeast – dse1pr::URA3 reporter, 5-FOA selection, pilot screen (AID 869;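 active = inhibition over a set limit, the all-compound mean plus 3 SD, in both replicate runs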;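 also: 0% = DMSO wells with no growth and 100% = 10 µM 1-NA-PP1 with full growth; RAM network block rescues cells from 5-FOA so hits raise OD615 growth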); details: S. cerevisiae dse1pr::URA3 5-FOA growth, OD615, 2 d, at 10 µM, stronger effect = higher value
[16] = RAM signaling pathway blockade in yeast – S. cerevisiae, Pdr1DBD-CYC8 efflux-inhibited sensitized strain, primary screen (AID 1298;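 active = RAM network inhibition above 8.4% in each of two replicates, 3 SD over the compound average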;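 also: 0% = DMSO untreated cells without growth and 100% = 10 µM 1-NA-PP1 full growth; higher means more yeast growth rescued from 5-FOA killing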); details: S. cerevisiae cbk1-as DSE1-URA3 strain, 5-FOA growth OD615, 2 d; at 50 µM; stronger effect = higher value
[17] = H69AR cells + 2 uM doxorubicin, measured here: viability with 2 uM doxorubicin, stronger effect = lower value
[18] = H69AR cells, compound alone cytotoxicity

Sequence of Receptor tyrosine-protein kinase erbB-2 (Homo sapiens) (P04626 whole entry, looked up): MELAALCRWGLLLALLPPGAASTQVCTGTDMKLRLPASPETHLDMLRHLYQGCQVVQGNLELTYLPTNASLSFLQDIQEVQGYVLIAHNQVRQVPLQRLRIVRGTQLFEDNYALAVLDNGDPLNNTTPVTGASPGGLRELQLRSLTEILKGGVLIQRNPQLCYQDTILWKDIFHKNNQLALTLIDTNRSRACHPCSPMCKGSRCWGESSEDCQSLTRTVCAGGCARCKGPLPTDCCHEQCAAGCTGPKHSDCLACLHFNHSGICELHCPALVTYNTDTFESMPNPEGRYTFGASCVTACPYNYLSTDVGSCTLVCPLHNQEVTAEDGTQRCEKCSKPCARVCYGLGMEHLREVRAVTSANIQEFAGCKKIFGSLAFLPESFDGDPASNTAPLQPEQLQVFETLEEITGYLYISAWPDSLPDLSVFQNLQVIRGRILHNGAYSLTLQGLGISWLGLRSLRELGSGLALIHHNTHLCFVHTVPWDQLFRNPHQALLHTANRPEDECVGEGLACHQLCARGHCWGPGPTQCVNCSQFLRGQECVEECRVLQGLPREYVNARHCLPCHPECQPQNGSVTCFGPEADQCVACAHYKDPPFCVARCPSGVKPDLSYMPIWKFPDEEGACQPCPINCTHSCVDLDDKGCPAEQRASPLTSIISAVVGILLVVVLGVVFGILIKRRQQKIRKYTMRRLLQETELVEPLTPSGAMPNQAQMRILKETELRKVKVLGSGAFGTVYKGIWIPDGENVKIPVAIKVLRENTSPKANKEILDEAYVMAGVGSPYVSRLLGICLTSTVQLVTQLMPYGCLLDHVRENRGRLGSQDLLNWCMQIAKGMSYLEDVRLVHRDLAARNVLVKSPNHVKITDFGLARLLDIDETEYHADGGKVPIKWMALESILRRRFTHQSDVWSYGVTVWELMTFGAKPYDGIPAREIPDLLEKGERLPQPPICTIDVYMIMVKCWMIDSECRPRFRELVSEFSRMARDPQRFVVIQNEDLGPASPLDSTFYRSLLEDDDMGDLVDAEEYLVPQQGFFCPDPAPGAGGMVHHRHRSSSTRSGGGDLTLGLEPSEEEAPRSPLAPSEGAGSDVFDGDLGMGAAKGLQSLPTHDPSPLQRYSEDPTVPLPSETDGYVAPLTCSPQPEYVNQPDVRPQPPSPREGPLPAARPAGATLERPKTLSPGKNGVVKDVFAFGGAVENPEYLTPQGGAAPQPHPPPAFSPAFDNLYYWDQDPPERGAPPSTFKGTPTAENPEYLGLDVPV
Sequence of Pantothenate synthetase (Mycobacterium tuberculosis (strain ATCC 25618 / H37Rv)) (P9WIL5 whole entry, looked up): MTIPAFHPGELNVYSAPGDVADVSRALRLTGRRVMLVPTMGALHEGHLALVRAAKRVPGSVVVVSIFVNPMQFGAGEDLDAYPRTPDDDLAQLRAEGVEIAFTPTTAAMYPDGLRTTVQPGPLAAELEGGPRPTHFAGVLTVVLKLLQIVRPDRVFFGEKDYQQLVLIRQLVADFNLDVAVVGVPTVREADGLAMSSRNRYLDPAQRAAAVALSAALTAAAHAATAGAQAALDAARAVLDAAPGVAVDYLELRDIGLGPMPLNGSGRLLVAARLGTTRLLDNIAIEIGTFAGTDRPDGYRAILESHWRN

| SMILES | inhibition [1] | viability [2] [%] | Her2 level [3] | viability [4] | viability [5] | viability [6] | differential viability (reversal) ([7]; H69AR cells + 2 uM doxorubicin) | viability [7, 17] [%] | viability [7, 18] [%] | inhibition [8] | inhibition [9] | growth inhibition [10] | growth inhibition [11] | viability increase [12] | viability [13] | viability [14] | inhibition [15] | RAM network inhibition [16] |
| --- | --- | --- | --- | --- | --- | --- | --- | --- | --- | --- | --- | --- | --- | --- | --- | --- | --- | --- |
| CP(C)(=O)CCC(=O)O | 0% (inactive) | 101 | 105% (inactive) | 101% (inactive) | 81.4% (inactive) | 100% (inactive) | 18.2% (inactive) | 82.1 | 100 | -4.94% (inactive) | 3.44% (inactive) | -18% (inactive) | -19.2% (inactive) | 0.16% (inactive) | 101% (inactive) | 98.1% (inactive) | 0.42% (inactive) | 2.22% (inactive) |
| C[C@H]1CCCC(=O)CCC/C=C/c2cc(O)cc(O)c2C(=O)O1 | 0% (inactive) | 98.5 | 16% (active) | 98.5% (inactive) |  | 38.4% (active) | -57.4% (inactive) | 95.8 | 38.4 | -3.47% (inactive) | 1.15% (inactive) | -12.9% (inactive) | -14.8% (inactive) | -6.31% (inactive) | 65.3% (inactive) | 66.5% (inactive) | 2.21% (inactive) | 4.86% (inactive) |
| CCCOC(=O)COc1cc(C)cc2oc(=O)c3c(c12)CCC3 |  |  |  |  |  |  |  |  |  |  |  | -10.1% (inactive) | -13.8% (inactive) | 1.68% (inactive) | 88% (inactive) | 86.1% (inactive) | 1.03% (inactive) | 4.39% (inactive) |
| CCOC(=O)c1c(C)n(Cc2ccco2)c2ccc(OC)cc12 |  |  |  |  |  |  |  |  |  |  |  | 3.7% (inactive) | 0.26% (inactive) | -4.85% (inactive) | 84.4% (inactive) | 85.8% (inactive) | 0.59% (inactive) | 3.6% (inactive) |
| CC1(C)Cc2c(sc3c2C(=O)NC(c2cccnc2)N3)CO1 (stereo not drawn) | 7% (inactive) | 113 | 83.5% (inactive) | 113% (inactive) | 102% (inactive) | 98.5% (inactive) | 12.8% (inactive) | 85.7 | 98.5 | -3.47% (inactive) | 1.48% (inactive) | -16.3% (inactive) | 11.8% (inactive) | -2.97% (inactive) | 107% (inactive) |  | 1.58% (inactive) | 5.15% (inactive) |
| Cc1ccc2occ(CN3CC4CC(C3)c3cccc(=O)n3C4)c(=O)c2c1 (stereo not drawn) |  |  |  |  |  |  |  |  |  |  |  | -16.2% (inactive) | -17.7% (inactive) | -2.72% (inactive) | 98.5% (inactive) | 90.8% (inactive) | 1.96% (inactive) | 1.61% (inactive) |
| COc1ccc(CN2CC3CC(C2)c2cccc(=O)n2C3)cc1OC (stereo not drawn) |  |  |  |  |  |  |  |  |  |  |  | -11.4% (inactive) | -6.36% (inactive) | -1.47% (inactive) | 93.2% (inactive) | 93.7% (inactive) | 2.04% (inactive) | 1.09% (inactive) |
| CCCC(C)C1C(C#N)=C(N)Oc2c1c(=O)oc1ccccc21 (stereo not drawn) | 4% (inactive) | 116 | 106% (inactive) | 116% (inactive) | 66.8% (inactive) | 67.7% (inactive) | -11.5% (inactive) | 79.2 | 67.7 | -2.21% (inactive) | -0.33% (inactive) | -16.8% (inactive) | -20.1% (inactive) | -5.21% (inactive) | 91.6% (inactive) | 97% (inactive) | 3.74% (inactive) | 8.16% (inactive) |
| Cc1nc2ccccc2c(=O)n1-c1ccc(F)cc1 | 0% (inactive) | 104 | 90% (inactive) | 104% (inactive) | 93.6% (inactive) | 96.1% (inactive) | 11.5% (inactive) | 84.6 | 96.1 | -5.32% (inactive) | 1.5% (inactive) | -2.1% (inactive) | 4.13% (inactive) | -0.87% (inactive) | 97.7% (inactive) | 100% (inactive) | 1.44% (inactive) | 1.29% (inactive) |
| O=C(c1ccccc1)c1cn(CC(=O)N2CCCC2)c2ccccc12 |  |  |  |  |  |  |  |  |  |  |  | -15.1% (inactive) | -16.4% (inactive) | -1.14% (inactive) | 102% (inactive) | 92% (inactive) | 3.23% (inactive) | 4.67% (inactive) |
| Cc1cccc(N2CCc3c2nc2ccccc2c3N)c1 | 0% (inactive) | 84.5 | 86% (inactive) | 84.5% (inactive) |  |  | -14.1% (inactive) | 63.9 | 49.8 | -2.53% (inactive) | 7.67% (inactive) | -1.63% (inactive) | -0.635% (inactive) | -6.21% (inactive) | 36.4% (inactive) | 44.5% (inactive) | 3.02% (inactive) | 4.96% (inactive) |
| Cc1cc(OC(=O)c2ccco2)c2c3c(c(=O)oc2c1)CCC3 |  |  |  |  |  |  |  |  |  |  |  | 2.81% (inactive) | -1.05% (inactive) | -1.26% (inactive) | 94.3% (inactive) | 85.2% (inactive) |  | 4.5% (inactive) |
| CCCCCCOc1ccc(CN2CCN(C)CC2)cc1 | 0% (inactive) | 83.5 | 87% (inactive) | 83.5% (inactive) | 61.5% (inactive) | 77.2% (inactive) | 6.76% (inactive) | 70.5 | 77.2 | -5.06% (inactive) | 3.44% (inactive) | -13.5% (inactive) | -20.8% (inactive) | -5.38% (inactive) | 47.7% (inactive) | 49% (inactive) | -0.45% (inactive) | 0.09% (inactive) |

Reference: PubChem BioAssay
